In the library only some 4.7% were active in any assay of this set; here they are far more common.
PfHsp90 yeast 2: growth inhibition of PfHsp90-expressing yeast, primary screen, antimalarial PfHsp90 inhibitor project, S. cerevisiae, BacTiter-Glo luminescence, single point, set 2; BacTiter-Glo ATP, 48 h; yeast lacking PDR1 and PDR3 efflux regulators; 310,000 tested, 0.32% active; inhibition, % at 9.4 µM; AID 504621, 2011;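 active means every replicate shows inhibition above about 80%, whatever the replicate mean, limit read from the data; inconclusive means mean inhibition reaches the set limit but some replicate falls short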
TIM10 inh: growth inhibitors of isogenic TIM10 control yeast, primary screen, counter-screen for tim10-1 yeast inhibitor project, luminescence, uHTS; S. cerevisiae TIM10 strain growth, BacTiter-Glo luminescence, 24 h; inhibition, % at 10 µM; 330,000 tested, 1.4% active; AID 463195, 2010;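 active means inhibition of 40% or more at the single tested concentration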;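 further: wild-type TIM10 isogenic control strain grown at permissive 25 °C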
tim23-1 inh: growth inhibitors of tim23-1 mutant yeast, primary screen, luminescence, uHTS | S. cerevisiae tim23-1 growth, BacTiter-Glo luminescence, 24 h | inhibition, % at 20 µM | 330,000 tested, 1.3% active;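 active means growth inhibition of the mutant yeast at or above 50%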;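 further: temperature-sensitive mutant grown at 25 °C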
tim10-1 inh: growth inhibitors of tim10-1 mutant yeast, primary screen, luminescence, uHTS. S. cerevisiae tim10-1 ts strain growth, BacTiter-Glo, 24 h. inhibition, % at 20 µM. 330,000 tested, 2.2% active. AID 463190, 2010;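 active means inhibition of at least 40%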;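 further: mutant grown at 25 °C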
SKKanGAS inh: S. pyogenes SKKanGAS growth inhibitors in kanamycin, primary screen, streptokinase expression inhibitor project, SKKanGAS strain, BacTiter-Glo luminescence. 300,000 tested, 1.3% active. 6 h. AID 1662, 2009. inhibition, % at 7.5 µM;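 active means mean replicate score, as percent of positive control median, at least 50; inconclusive means mean below 50 but one replicate at or above 50; inactive means mean and every replicate below 50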;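 further: strain carries kanamycin resistance gene driven by streptokinase promoter and grows in 40 µg/ml kanamycin; loss of luminescence reflects streptokinase promoter inhibition or plain growth inhibition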
Calb FLC: C. albicans growth inhibition with fluconazole, primary screen, CaCi-2 strain, Alamar Blue fluorescence | C. albicans CaCi-2 (fluconazole-resistant clinical isolate) + fluconazole, 48 h | growth inhibition, % (concentration not given with the values) | 300,000 tested, 0.57% active | AID 1979, 2009;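 active means growth inhibition above about 58% in most replicates, limit read from the data, passing the limit was not always enough; inconclusive means exactly half the replicates above a set limit; inactive means most replicates below a set limit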;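 further: all wells also contain fluconazole at 8 µg/ml as a sub-toxic cotreatment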
A number is an active result; – = inactive; ? = inconclusive; · = not tested or not shown.

SMILES	PfHsp90 yeast 2	TIM10 inh	tim23-1 inh	tim10-1 inh	SKKanGAS inh	Calb FLC
CCCCCC(=O)NNC(=S)NC(=O)c1cccc([N+](=O)[O-])c1	–	–	–	–	–	85.4
C[n+]1ccc(/C=C/c2c[nH]c3ccc(F)cc23)cc1	–	–	–	–	–	–
O=C(Nc1cc(Cl)ccc1Cl)Nn1cnnc1	–	–	–	–	–	–
Cc1ccccc1C(=O)/C(C#N)=N/Nc1c(C)n(C)n(-c2ccccc2)c1=O	–	·	·	·	66	–
Cc1ccc(S(=O)(=O)NCCc2cn3nc(C)c(C)nc3n2)cc1C	–	–	–	–	–	–
CCN1C[C@@H]2[C@@H]3C(=O)N(C)C(=O)[C@@H]3[C@](C)(C1=O)N2C(=O)c1ccc(F)cc1	–	·	·	·	·	·
O=[N+]([O-])c1cc(Cl)cc(/C=N/Nc2nc3ccccc3s2)c1O	–	–	–	–	82.3	–
C[C@H]1[C@H](C)CC[C@]2(C(=O)O)CC[C@]3(C)C(=CC[C@@H]4[C@@]5(C)C[C@@H](O)[C@H](O)C(C)(C)[C@@H]5CC[C@]43C)[C@H]12	–	–	–	–	102.9	–
O=C(Nc1ccc(Br)cc1C(=O)O)c1ccc2c(c1)C(=O)N(Cc1ccccc1)C2=O	·	–	–	–	76	–
O=S(=O)(/C=C/c1ccccc1)NC1CCCCCC1	99	–	–	–	–	–
CC12CCC(=O)N1C(C(=O)Nc1nnc(SCc3ccccc3F)s1)CS2 (stereo unspecified)	–	–	–	–	–	–
CCC(C)(C)NC(=O)CN(Cc1ccccc1Cl)C(=O)CCC(=O)Nc1cc(C)ccn1	–	–	–	–	–	–
CCCOC1CCCN(C(=O)CCc2nnc(-c3ccc4c(c3)OCO4)o2)C1 (stereo unspecified)	–	–	–	–	–	–
CC1CC(C)(C)CC2(C1)NC(=S)N(c1ccccc1)N2 (stereo unspecified)	–	–	–	–	–	–
CCOc1ccc(-c2nnc(NC(=O)c3ccc(OCC(C)C)c(OC)c3)o2)cc1	–	–	–	–	115	?
CC(C)COCc1ccc(O)c2ncccc12	–	–	–	–	83	98
O=C(COc1ccc([N+](=O)[O-])cc1)NNC(=S)NC(=O)c1ccc(Br)cc1	–	–	–	–	55.2	95.4
Cc1cc(C)n(-c2nc(SCC(=O)O)c3c4c(sc3n2)COC(C)(C)C4)n1	–	–	–	–	70	–
CN(C)CC1CC/C(=C\c2ccc(O)cc2)C1=O (stereo unspecified)	145	·	·	·	·	·
O=C(NC(NC(=S)Nc1ccc(Cl)cc1Cl)C(Cl)(Cl)Cl)c1cccc([N+](=O)[O-])c1 (stereo unspecified)	·	–	–	–	106	–
CCOC(=O)c1ccc(NC(=S)N2CCN(C)CC2)cc1	–	–	–	–	–	–
COc1ccc(CN(Cc2nc3ccccc3c(=O)[nH]2)C(=O)NC2CCCCC2)cc1	–	–	–	–	–	–
COc1cc(/C=C/c2c([N+](=O)[O-])c(=O)n(C)c(=O)n2C)cc(OC)c1OC	–	–	–	–	–	–
O=C(Cn1ncc2c([nH]c3ccccc32)c1=O)NCCCN1CCN(c2ccccc2)CC1	–	–	–	–	–	–
Cc1ccc(S(=O)(=O)N2CCOCC2)cc1C(=O)OC(C)C(=O)c1ccccc1 (stereo unspecified)	–	–	–	–	–	–
SMILES	PfHsp90 yeast 2	TIM10 inh	tim23-1 inh	tim10-1 inh	SKKanGAS inh	Calb FLC
C=CCn1c(C)cc(C(=O)CSc2nnc3n(CCC)c(=O)c4ccccc4n23)c1C	–	·	·	·	·	·
C=C1C[C@H]2[C@@H]3CCc4cc(OC)ccc4[C@H]3CC[C@]12C	–	–	–	–	76	–
CC(=O)Nc1cccc(NC(=O)C2CCCN2C(=O)Nc2ccc(Cl)cc2)c1 (stereo unspecified)	·	–	–	–	–	114.1
O=C(NC1CCCC1)C(c1cccs1)N(C(=O)c1csnn1)c1ccccc1F (stereo unspecified)	–	–	–	–	–	–
CN(C)S(=O)(=O)Oc1cccc(C(=O)Nc2ccc(Cl)cc2)c1	?	–	–	–	–	87
CC1CCN(S(=O)(=O)c2ccc3c(c2)CCN3C(=O)C2CCC2)CC1	–	–	–	–	–	–
COc1ccc2nc(N/C(N)=N/C(=S)Nc3c(C)cccc3C)nc(C)c2c1	–	–	–	–	51	?
C=CCc1cccc2cc(C(=O)N3CCN(C(=O)c4ccccc4)CC3)c(=O)oc12	–	–	–	–	–	–
O=C(NC(=S)Nc1ccccc1N1CCCCC1)c1ccc(F)cc1Cl	–	–	–	–	50	·
COc1cc(C(=O)NC(=S)NNC(=O)[C@H]2C[C@@H]2c2ccccc2)cc(OC)c1OC	–	–	–	–	90	–
CCc1ccc(OCC(=O)c2c(O)c3ccccc3oc2=O)cc1	–	–	–	–	–	–
CC1CCCN(S(=O)(=O)c2ccc(C(=O)Nc3nnc(C4=COCCO4)o3)cc2)C1 (stereo unspecified)	·	–	–	–	66	–
CC1=C(C(=O)O)N2C(=O)C(NC(=O)c3ccc(F)cc3)C2SC1 (stereo unspecified)	–	–	–	–	·	·
Cc1ccc(S(=O)(=O)N(C)CCN(C)S(=O)(=O)c2ccc(C)cc2)cc1	–	·	·	·	·	·
COc1cc(/C=N/Nc2nc3ccccc3s2)cc([N+](=O)[O-])c1O	–	–	–	–	54.4	–
COc1ccccc1NC(=O)c1cc(S(=O)(=O)N2CCCCCC2)ccc1F	–	–	–	–	–	–
C=C1c2cccc(O)c2C(=O)C2C(=O)[C@]3(O)C(=O)C(C(N)=O)C(=O)[C@@H](N(C)C)[C@@H]3[C@@H](O)[C@H]12 (stereo partly specified)	–	–	–	–	·	·
NC(=NCCc1c[nH]c2ccccc12)NC(=O)c1ccc(F)cc1	–	–	–	–	–	–
CC(=O)Oc1ccc([C@@H]2COc3c(ccc4c3C=CC(C)(C)O4)C2)c(OC(C)=O)c1	–	–	–	–	–	–
C[C@H]1c2cccc(O)c2C(O)=C2C(=O)[C@]3(O)C(O)=C(C(N)=O)C(=O)[C@@H](N(C)C)C3[C@@H](O)C21 (stereo partly specified)	–	–	–	–	105	·
COc1cc(/C=C2\SC(=Nc3ccccc3)NC2=O)cc(Cl)c1O	–	–	–	–	–	–
COC(=O)c1ccc(CSc2n[nH]c(=S)s2)o1	–	–	–	–	62.8	–
O=C(NCCO)c1ccc(Oc2ccc(C(F)(F)F)cc2[N+](=O)[O-])cc1	–	–	–	–	–	–
CC(C)=CCC12Oc3cc(O)ccc3C1(O)Oc1cc(O)c([C@H]3C=C(C)CC(c4ccc(O)cc4O)[C@H]3C(=O)c3ccc(O)cc3O)c(O)c1C2=O (stereo partly specified)	·	–	–	–	111	–
Clc1ccc(SCc2cc(Cl)nc(-c3ccccc3)n2)cc1	–	–	–	–	67	–
CC(C)NS(=O)(=O)c1ccc(OCC(=O)N2CCN(c3ccccc3)CC2)cc1	–	–	–	–	–	–
CCOC(=O)/C(=N\Nc1ccc(Cl)cc1)c1csc(Nc2ccccc2)n1	–	–	–	–	73	–
CCC(C)(C)NC(=O)CN(C(=O)CCC(=O)Nc1nccs1)c1ccc2c(c1)OCCO2	–	–	–	–	–	–
Cc1cc(N)ccc1NC(=O)CN1CCCC1	–	–	–	–	–	–
